{"source": "PubChem BioAssay (NCATS)", "note": "A number with no mark means an inactive call. A call without a number means that no potency is given here. For part of these data: Potency and affinity values are given separately. Calls of active or inactive are those of the source. No rule for the calls is given here.", "data": [{"settings": "Ebola virus entry assay, green fluorescence channel", "units": {"efficacy": "%"}, "values": [{"molecule": "CC(C)=CC1C(C(=O)OCN2C(=O)C3=C(CCCC3)C2=O)C1(C)C", "note": "(configuration not stated)", "efficacy": 28}, {"molecule": "COc1cccc2c1C(=O)c1c(O)c3c(c(O)c1C2=O)C[C@@](O)(C(=O)CO)CC3OC1CC(N2CCOC(OC)C2)C(O)C(C)O1", "note": "(some centres not stated)", "efficacy": 57.9}, {"molecule": "Cc1ccc(Nc2nccc(N(C)c3ccc4c(C)n(C)nc4c3)n2)cc1S(N)(=O)=O", "efficacy": 37.4}, {"molecule": "C[C@H]1[C@@H]2Cc3ccc(O)cc3[C@@]1(C)CCN2C", "efficacy": 67.4}, {"molecule": "CCN(CC)CCc1c[nH]c2ccccc12", "efficacy": 21.6}, {"molecule": "C[C@]12CCC(=O)C=C1CC[C@@H]1[C@@H]2CC[C@]2(C)C(=O)CC[C@@H]12", "efficacy": 19.1}, {"molecule": "COc1ccc2c(c1OC)C(=O)O[C@H]2[C@@H]1c2cc3c(cc2CCN1C)OCO3", "efficacy": 26.4}, {"molecule": "CC(C)(C)CC(C)(C)c1ccc(OCCOCC[N+](C)(C)Cc2ccccc2)cc1", "efficacy": -219}, {"molecule": "CCOC(=O)CC(SP(=S)(OC)OC)C(=O)OCC", "note": "(configuration not stated)", "efficacy": -13.3}, {"molecule": "C#C[C@]1(O)CC[C@H]2[C@@H]3CCc4cc(OC5CCCC5)ccc4[C@H]3CC[C@@]21C", "efficacy": 57.3}]}, {"settings": "Ebola virus entry assay, ratio channel", "values": [{"molecule": "COc1ccc(C(=O)c2ccccc2)c(O)c1", "outcome": "inactive"}, {"molecule": "CCN(CC)C(=O)[C@@H]1C=C2c3cccc4[nH]cc(c34)C[C@H]2N(C)C1", "outcome": "inactive"}, {"molecule": "CN1C(=O)NC(=O)C(C)(C2=CCCCC2)C1=O", "note": "(configuration not stated)", "outcome": "inactive"}, {"molecule": "O=C1OC(c2ccc(O)c(S(=O)(=O)O)c2)(c2ccc(O)c(S(=O)(=O)O)c2)c2c(Br)c(Br)c(Br)c(Br)c21", "outcome": "inactive"}, {"molecule": "CCC1(CC)C(=O)C=CNC1=O", "outcome": "inactive"}, {"molecule": "CN(C)[C@@H]1C(=O)C(C(N)=O)=C(O)[C@@]2(O)C(=O)C3=C(O)c4c(O)cccc4C[C@H]3C[C@@H]12", "AC50": "17.8 µM (active)"}, {"molecule": "CCCCC/C=C\\C/C=C\\C/C=C\\C/C=C\\CCCC(=O)NCC(=O)O", "outcome": "inactive"}, {"molecule": "O=c1c(C2CC(c3ccc(-c4ccc(Br)cc4)cc3)Cc3ccccc32)c(O)sc2ccccc12", "note": "(configuration not stated)", "outcome": "inactive"}, {"molecule": "Clc1ccc(C(c2ccc(Cl)cc2)C(Cl)(Cl)Cl)cc1", "outcome": "inactive"}, {"molecule": "CCC(C)(C)c1ccc(O)cc1", "outcome": "inactive"}, {"molecule": "COC(=O)[C@@H](N)CCCN/C(N)=N/[N+](=O)[O-]", "outcome": "inactive"}, {"molecule": "COc1ccccc1N1CCN(CCCCNC(=O)c2ccc(-c3ccc(C(C)=O)cc3)cc2)CC1", "outcome": "inactive"}, {"molecule": "NNc1ccccc1", "outcome": "inactive"}, {"molecule": "COc1ccc2c(c1)c(CC(=O)OC/C=C(\\C)CC/C=C(\\C)CCC=C(C)C)c(C)n2C(=O)c1ccc(Cl)cc1", "outcome": "inactive"}, {"molecule": "CCC1(c2ccc(N)cc2)CCC(=O)NC1=O", "note": "(configuration not stated)", "outcome": "inactive"}, {"molecule": "C#C[C@]1(O)CC[C@H]2[C@@H]3CCC4=CC(=O)CC[C@]4(C)[C@H]3CC[C@@]21C", "outcome": "inactive"}, {"molecule": "COP(=S)(OC)Oc1ccc(S(=O)(=O)N(C)C)cc1", "outcome": "inactive"}, {"molecule": "CNC(C)(C)Cc1ccccc1", "outcome": "inactive"}, {"molecule": "CN(c1nccc(=O)[nH]1)C1CCN(c2nc3ccccc3n2Cc2ccc(F)cc2)CC1", "outcome": "inactive"}, {"molecule": "CCc1cc2c(s1)-n1c(C)nnc1CN=C2c1ccccc1Cl", "outcome": "inactive"}, {"molecule": "COP(=S)(OC)SCN1C(=O)c2ccccc2C1=O", "outcome": "inactive"}, {"molecule": "Nc1ccc([As](=O)(O)O)cc1", "outcome": "inactive"}, {"molecule": "C[C@]12CC[C@H]3[C@@H](CC[C@@]45O[C@H]4C(O)=C(C#N)C[C@]35C)[C@H]1CC[C@H]2O", "outcome": "inactive"}, {"molecule": "CC(C)=CC1C(C(=O)OCN2C(=O)C3=C(CCCC3)C2=O)C1(C)C", "note": "(configuration not stated)", "outcome": "inactive"}, {"molecule": "COc1cccc2c1C(=O)c1c(O)c3c(c(O)c1C2=O)C[C@@](O)(C(=O)CO)CC3OC1CC(N2CCOC(OC)C2)C(O)C(C)O1", "note": "(some centres not stated)", "outcome": "inactive"}, {"molecule": "C[C@H]1[C@@H]2Cc3ccc(O)cc3[C@@]1(C)CCN2C", "outcome": "inactive"}, {"molecule": "CCN(CC)CCc1c[nH]c2ccccc12", "outcome": "inactive"}, {"molecule": "C[C@]12CCC(=O)C=C1CC[C@@H]1[C@@H]2CC[C@]2(C)C(=O)CC[C@@H]12", "outcome": "inactive"}, {"molecule": "COc1ccc2c(c1OC)C(=O)O[C@H]2[C@@H]1c2cc3c(cc2CCN1C)OCO3", "outcome": "inactive"}, {"molecule": "CC(C)(C)CC(C)(C)c1ccc(OCCOCC[N+](C)(C)Cc2ccccc2)cc1", "AC50": "2.51 µM (active)"}, {"molecule": "CCOC(=O)CC(SP(=S)(OC)OC)C(=O)OCC", "note": "(configuration not stated)", "outcome": "inactive"}, {"molecule": "C#C[C@]1(O)CC[C@H]2[C@@H]3CCc4cc(OC5CCCC5)ccc4[C@H]3CC[C@@]21C", "AC50": "5.01 µM (active)"}]}]}
